# Experimental data as given in the supplement of paper PMC4466140.
# B1: unnamed (peptide)
# chain: ATNVPVAPPPPPASL
# Experiments:
# Experiment in all cases: SPOT peptide array binding signal intensity (averaged, normalized) (arbitrary units (background-subtracted, floor 0; scale differs between SH3 domains)); higher = stronger binding of the SH3 domain to the peptide
# [1] = biological target: AgAbp1
# Procedure, shortened: (§1)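 Four yeast species supplied the SH3 domains, which were expressed as GST fusions in E. coli BL21(DE3) and purified on glutathione Sepharose. Incubation with cellulose membranes carrying synthetic 15-mer peptides, cysteines exchanged for serines, ran overnight at 4°C at 10 μg/ml in TBS-based blocking buffer. Binding signal is reported as normalized, background-subtracted spot intensity averaged over replicates, in arbitrary units not shared between domains.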
# [2] = biological target: AgBbc1
# Procedure, shortened: as §1
# [3] = biological target: AgBem1-D1
# Procedure, shortened: as §1
# [4] = biological target: AgBzz1-D1
# Procedure, shortened: as §1
# [5] = biological target: AgBzz1-D2
# Procedure, shortened: as §1
# [6] = biological target: AgCyk3
# Procedure, shortened: as §1
# [7] = biological target: AgFus1
# Procedure, shortened: as §1
# [8] = biological target: AgHof1
# Procedure, shortened: as §1
# [9] = biological target: AgHse1
# Procedure, shortened: as §1
# [10] = biological target: AgLsb1
# Procedure, shortened: as §1
# [11] = biological target: AgLsb4
# Procedure, shortened: as §1
# [12] = biological target: AgMyo5
# Procedure, shortened: as §1
# [13] = biological target: AgNbp2
# Procedure, shortened: as §1
# [14] = biological target: AgRvs167
# Procedure, shortened: as §1
# [15] = biological target: AgSho1
# Procedure, shortened: as §1
# [16] = biological target: AgSla1-D1-D2
# Procedure, shortened: as §1
# [17] = biological target: AgSla1-D3
# Procedure, shortened: as §1
# [18] = biological target: CaAbp1-D1
# Procedure, shortened: as §1
# [19] = biological target: CaAbp1-D2
# Procedure, shortened: as §1
# [20] = biological target: CaBbc1
# Procedure, shortened: as §1
# [21] = biological target: CaBem1-D1
# Procedure, shortened: as §1
# [22] = biological target: CaBzz1-D1
# Procedure, shortened: as §1
# [23] = biological target: CaBzz1-D2
# Procedure, shortened: as §1
# [24] = biological target: CaCyk3
# Procedure, shortened: as §1
# [25] = biological target: CaFus1
# Procedure, shortened: as §1
# [26] = biological target: CaHof1
# Procedure, shortened: as §1
# [27] = biological target: CaHse1
# Procedure, shortened: as §1
# [28] = biological target: CaLsb1
# Procedure, shortened: as §1
# [29] = biological target: CaLsb4
# Procedure, shortened: as §1
# [30] = biological target: CaMyo5
# Procedure, shortened: as §1
# [31] = biological target: CaNbp2
# Procedure, shortened: as §1
# [32] = biological target: CaRvs167
# Procedure, shortened: as §1
# [33] = biological target: CaRvs167-3
# Procedure, shortened: as §1
# [34] = biological target: CaSho1
# Procedure, shortened: as §1
# [35] = biological target: CaSla1-D1-D2
# Procedure, shortened: as §1
# [36] = biological target: CaSla1-D3
# Procedure, shortened: as §1
# [37] = biological target: ScAbp1
# Procedure, shortened: as §1
# [38] = biological target: ScBbc1
# Procedure, shortened: as §1
# [39] = biological target: ScBem1-D1
# Procedure, shortened: as §1
# [40] = biological target: ScBzz1-D1
# Procedure, shortened: as §1
# [41] = biological target: ScBzz1-D2
# Procedure, shortened: as §1
# [42] = biological target: ScCyk3
# Procedure, shortened: as §1
# [43] = biological target: ScFus1
# Procedure, shortened: as §1
# [44] = biological target: ScHof1
# Procedure, shortened: as §1
# [45] = biological target: ScHse1
# Procedure, shortened: as §1
# [46] = biological target: ScLsb1
# Procedure, shortened: as §1
# [47] = biological target: ScLsb2
# Procedure, shortened: as §1
# [48] = biological target: ScLsb3
# Procedure, shortened: as §1
# [49] = biological target: ScLsb4
# Procedure, shortened: as §1
# [50] = biological target: ScMyo3
# Procedure, shortened: as §1
# [51] = biological target: ScMyo5
# Procedure, shortened: as §1
# [52] = biological target: ScNbp2
# Procedure, shortened: as §1
# [53] = biological target: ScPex13
# Procedure, shortened: as §1
# [54] = biological target: ScRvs167
# Procedure, shortened: as §1
# [55] = biological target: ScSho1
# Procedure, shortened: as §1
# [56] = biological target: ScSla1-D1-D2
# Procedure, shortened: as §1
# [57] = biological target: ScSla1-D3
# Procedure, shortened: as §1
# [58] = biological target: SpAbp1-D1
# Procedure, shortened: as §1
# [59] = biological target: SpBbc1
# Procedure, shortened: as §1
# [60] = biological target: SpBzz1-D1
# Procedure, shortened: as §1
# [61] = biological target: SpBzz1-D2
# Procedure, shortened: as §1
# [62] = biological target: SpCyk3
# Procedure, shortened: as §1
# [63] = biological target: SpHof1
# Procedure, shortened: as §1
# [64] = biological target: SpHof1-2
# Procedure, shortened: as §1
# [65] = biological target: SpHof1-3
# Procedure, shortened: as §1
# [66] = biological target: SpHse1
# Procedure, shortened: as §1
# [67] = biological target: SpLsb1
# Procedure, shortened: as §1
# [68] = biological target: SpLsb4
# Procedure, shortened: as §1
# [69] = biological target: SpMyo1
# Procedure, shortened: as §1
# [70] = biological target: SpNbp2
# Procedure, shortened: as §1
# [71] = biological target: SpPex13
# Procedure, shortened: as §1
# [72] = biological target: SpRvs167
# Procedure, shortened: as §1
# [73] = biological target: SpSla1-D1-D2
# Procedure, shortened: as §1
# [74] = biological target: SpSla1-D3
# Procedure, shortened: as §1
binder,measurement,setting,value
B1,SPOT peptide array binding signal intensity,[1],≤ 0
same,SPOT peptide array binding signal intensity,[2],2.75
same,SPOT peptide array binding signal intensity,[3],≤ 0
same,SPOT peptide array binding signal intensity,[4],1
same,SPOT peptide array binding signal intensity,[5],≤ 0
same,SPOT peptide array binding signal intensity,[6],2
same,SPOT peptide array binding signal intensity,[7],≤ 0
same,SPOT peptide array binding signal intensity,[8],3
same,SPOT peptide array binding signal intensity,[9],27
same,SPOT peptide array binding signal intensity,[10],≤ 0
same,SPOT peptide array binding signal intensity,[11],≤ 0
same,SPOT peptide array binding signal intensity,[12],468
same,SPOT peptide array binding signal intensity,[13],≤ 0
same,SPOT peptide array binding signal intensity,[14],≤ 0
same,SPOT peptide array binding signal intensity,[15],≤ 0
same,SPOT peptide array binding signal intensity,[16],4.5
same,SPOT peptide array binding signal intensity,[17],≤ 0
same,SPOT peptide array binding signal intensity,[18],≤ 0
same,SPOT peptide array binding signal intensity,[19],≤ 0
same,SPOT peptide array binding signal intensity,[20],≤ 0
same,SPOT peptide array binding signal intensity,[21],≤ 0
same,SPOT peptide array binding signal intensity,[22],23
same,SPOT peptide array binding signal intensity,[23],0.25
same,SPOT peptide array binding signal intensity,[24],4
same,SPOT peptide array binding signal intensity,[25],≤ 0
same,SPOT peptide array binding signal intensity,[26],1
same,SPOT peptide array binding signal intensity,[27],0.5
same,SPOT peptide array binding signal intensity,[28],≤ 0
same,SPOT peptide array binding signal intensity,[29],≤ 0
same,SPOT peptide array binding signal intensity,[30],13.8
same,SPOT peptide array binding signal intensity,[31],18
same,SPOT peptide array binding signal intensity,[32],≤ 0
same,SPOT peptide array binding signal intensity,[33],6.5
same,SPOT peptide array binding signal intensity,[34],≤ 0
same,SPOT peptide array binding signal intensity,[35],≤ 0
same,SPOT peptide array binding signal intensity,[36],≤ 0
same,SPOT peptide array binding signal intensity,[37],1
same,SPOT peptide array binding signal intensity,[38],2.25
same,SPOT peptide array binding signal intensity,[39],≤ 0
same,SPOT peptide array binding signal intensity,[40],≤ 0
same,SPOT peptide array binding signal intensity,[41],2
same,SPOT peptide array binding signal intensity,[42],1
same,SPOT peptide array binding signal intensity,[43],≤ 0
same,SPOT peptide array binding signal intensity,[44],≤ 0
same,SPOT peptide array binding signal intensity,[45],≤ 0
same,SPOT peptide array binding signal intensity,[46],0.25
same,SPOT peptide array binding signal intensity,[47],≤ 0
same,SPOT peptide array binding signal intensity,[48],≤ 0
same,SPOT peptide array binding signal intensity,[49],2
same,SPOT peptide array binding signal intensity,[50],1430
same,SPOT peptide array binding signal intensity,[51],161
same,SPOT peptide array binding signal intensity,[52],≤ 0
same,SPOT peptide array binding signal intensity,[53],≤ 0
same,SPOT peptide array binding signal intensity,[54],≤ 0
same,SPOT peptide array binding signal intensity,[55],≤ 0
same,SPOT peptide array binding signal intensity,[56],≤ 0
same,SPOT peptide array binding signal intensity,[57],2.25
same,SPOT peptide array binding signal intensity,[58],≤ 0
same,SPOT peptide array binding signal intensity,[59],≤ 0
same,SPOT peptide array binding signal intensity,[60],125
same,SPOT peptide array binding signal intensity,[61],≤ 0
same,SPOT peptide array binding signal intensity,[62],≤ 0
same,SPOT peptide array binding signal intensity,[63],≤ 0
same,SPOT peptide array binding signal intensity,[64],≤ 0
same,SPOT peptide array binding signal intensity,[65],≤ 0
same,SPOT peptide array binding signal intensity,[66],8.75
same,SPOT peptide array binding signal intensity,[67],≤ 0
same,SPOT peptide array binding signal intensity,[68],≤ 0
same,SPOT peptide array binding signal intensity,[69],339
same,SPOT peptide array binding signal intensity,[70],27.5
same,SPOT peptide array binding signal intensity,[71],≤ 0
same,SPOT peptide array binding signal intensity,[72],≤ 0
same,SPOT peptide array binding signal intensity,[73],≤ 0
same,SPOT peptide array binding signal intensity,[74],≤ 0
